Inconclusive results are not listed. Some structures have more than one record in an assay (separate samples or runs), and their calls can disagree. The source made the active and inactive calls. Rule for the calls: active = hit-call score of the fitted dose curve at least 0.9, where 1 is the maximum; inconclusive = response in the unintended direction; inactive = score below 0.9.
read-out: xenobiotic metabolism (CYP1A2), CYP1A2 (gene 1544); assay: CLD_CYP1A2_48hr: CellzDirect (CLD) Gene Expression Assay for xenobiotic metabolism (CYP1A2) at 48 hours (AID 2283703)
Procedure: CLD_48hr is a cell-based, multiplexed-readout assay that uses hepatocyte, a human liver primary cell, with measurements taken at 48 hours after chemical dosing in a 96-well plate.CLD_CYP1A2_48hr is one of 16 assay component(s) measured or calculated from the CLD_48hr assay. It is designed to make measurements of mRNA induction, a form of inducible reporter, as detected with chemiluminescence signals by Quantitative Nuclease Protection Assay (qNPA) technology.Data from the assay component CLD_CYP1A2_48hr was analyzed at the endpoint, CLD_CYP1A2_48hr, in the positive analysis fitting direction relative to DMSO as the negative control and baseline of activity. Using a type of inducible reporter, gain-of-signal activity can be used to understand changes in the reporter gene as they relate to the gene CYP1A2. Furthermore, this assay endpoint can be referred to as a primary readout. To generalize the intended target to other relatable targets, this assay endpoint is annotated to the cyp intended target family, where subfamily is xenobiotic metabolism.
Human hepatocyte cultures were treated daily for two consecutive days with fresh dosing solutions containing appropriate concentrations of the 320 ToxCast chemicals (chemical identities were blinded to CellzDirect and other ToxCast collaborators), vehicle control (0.2% DMSO), and positive control inducers as summarized in Table 1. Due to the large number of treatment groups and chemicals examined, the ToxCast chemicals were divided into two groups (spanning two independent cultures of hepatocytes from separate donor preparations (Hu778: ToxCast plates 1 and 2; Hu776: ToxCast plates 3 and 4). Each preparation of human hepatocyte cultures was treated with respective vehicle control, medium only control, set of six positive controls/reference chemicals for the five hepatic receptor pathways, and a subset of eight of the ToxCast chemicals (indoxacarb, pyrithiobac-sodium, norflurazon, cyhalofop-butyl, methomyl, thiram, acetochlor, and propiconazole). These replicate data, coupled with internal replicates designed within the blinded ToxCast chemical library, provided additional data to evaluate interindividual differences between hepatocyte preparations and their potential impact on chemical profiles.Cell morphology and integrity were evaluated using phase-contrast microscopy as an indicator of hepatocyte cell health (Tyson & Green, 1987). Cultures for each treatment group (i.e., media, vehicle [0.2% DMSO], positive control inducers [multiple concentrations], and the ToxCast chemicals [multiple concentrations]) were observed and cell morphology was assessed relative to vehicle control cultures at each harvest time point (0, 6, 24, or 48 h). […] Images were evaluated at the conclusion of the study to assess changes in cell integrity and account for the effects of chemical exposure on uncharacteristic changes in concentration-dependent gene expression profiles. The results from these determinations of apparent cytotoxicity were annotated (yes/no) alongside the corresponding qNPA data for reference.At the conclusion of each treatment period, hepatocyte cultures (96-well) were washed with 1 volume of HBSS, lysed by addition of 25 ul ArrayPlate lysis buffer (HTG, Tucson, AZ), and 70 ul/well of Denaturation Oil, denatured by incubation at 95C for 10 min, and frozen at approximately -70C until analysis by nuclease protection assay (qNPA) (Roberts et al., 2007). For qNPA analysis, cell lysates were thawed at 50C for approximately 30 min, qNPA probes were added, and samples were incubated at 95C for 10 min to begin the detection process by denaturing the target RNA, dissociating the duplexes and secondary structure hybridization. At the conclusion of the hybridization period, S1 nuclease reagent was added to each sample to digest all nonprotected nucleotides at 50C for 60-90 min. […]

Row | Structure (SMILES) | outcome | AC50
1 | CCCCOC(=O)[C@@H](C)Oc1ccc(Oc2ccc(C(F)(F)F)cn2)cc1 | inactive | –
2 | OB(O)O | inactive | –
3 | CCNc1nc(N)nc(Cl)n1 | – | 3.97 µM (active)
4 | CCCN(CCC)C(=O)SCC | inactive | 6.32 µM (active)
5 | CCCN(CCC)c1c([N+](=O)[O-])cc(C(F)(F)F)c(N)c1[N+](=O)[O-] | – | 2.63 µM (active)
6 | CSC(=O)c1cccc2nnsc12 | – | 9.55 µM (active)
7 | N#CSCSc1nc2ccccc2s1 | – | 2.82 µM (active)
8 | C#CCOC(=O)[C@@H](C)Oc1ccc(Oc2ncc(Cl)cc2F)cc1 | inactive | –
9 | COCCO | inactive | –
10 | CCN(Cc1c(F)cccc1Cl)c1c([N+](=O)[O-])cc(C(F)(F)F)cc1[N+](=O)[O-] | – | 0.565 µM (active)
11 | CCOC(=O)[C@H](C)Oc1ccc(Oc2nc3ccc(Cl)cc3o2)cc1 | – | 20 µM (active)
12 | CCCCCOC(=O)COc1cc(N2C(=O)C3=C(CCCC3)C2=O)c(F)cc1Cl | inactive | –
13 | CCOC(=O)COc1cc(-n2ncc(C(F)(F)F)c(C)c2=O)c(F)cc1Cl | inactive | –
14 | COC(=O)c1ccc(I)cc1S(=O)(=O)NC(=O)Nc1nc(C)nc(OC)n1 | – | 20 µM (active)
15 | COC(=O)c1cccc(C)c1S(=O)(=O)NC(=O)Nc1nc(OCC(F)(F)F)nc(N(C)C)n1 | – | 5.82 µM (active)
16 | O=C(Nc1ccc([N+](=O)[O-])cc1Cl)c1cc(Cl)ccc1O | – | 0.549 µM (active)
17 | CCCCC(CC)CN1C(=O)C2C3C=CC(C3)C2C1=O (stereo not given) | – | 12.6 µM (active)
18 | CCOC(=O)C(C)Oc1ccc(Oc2cnc3cc(Cl)ccc3n2)cc1 (stereo not given) | inactive | –
19 | COc1c(Cl)ccc(Cl)c1C(=O)O | inactive | –
20 | CCCCCCC(C)OC(=O)COc1nc(F)c(Cl)c(N)c1Cl (stereo not given) | inactive | –

Row | Structure (SMILES) | outcome | AC50
21 | CCC(O)=C1C(=O)CC(C(=O)O)CC1=O (stereo not given) | inactive | –
22 | O=C(O)C1(C(=O)Nc2ccc(Cl)cc2Cl)CC1 | inactive | –
23 | CCCCOCCOCCOCc1cc2c(cc1CCC)OCO2 | – | 5.82 µM (active)
24 | CN(C)C(=O)Nc1ccc(Cl)c(Cl)c1 | – | 11.9 µM (active)
25 | COC(=O)c1ccccc1S(=O)(=O)NC(=O)Nc1nc(OC(F)F)cc(OC(F)F)n1 | – | 11 µM (active)
26 | CCCOC(=O)c1ccc(C(=O)OCCC)nc1 | inactive | –
27 | COC(=O)CSc1cc(N=c2sc(=O)n3n2CCCC3)c(F)cc1Cl | inactive | –
28 | CCCCC(CC)COC(=O)c1ccccc1C(=O)O (stereo not given) | inactive | –
29 | CC1(C)C(C=C(Cl)Cl)C1C(=O)OCc1cccc(Oc2ccccc2)c1 (stereo not given) | – | 9.51 µM (active)
30 | CCC(C)OC(=O)N1CCCCC1CCO (stereo not given) | inactive | –
31 | CCOC(=O)NCCOc1ccc(Oc2ccccc2)cc1 | inactive | –
32 | CCOC(=O)C(C)Oc1ccc(Oc2nc3ccc(Cl)cc3o2)cc1 (stereo not given) | inactive | –
33 | COC(=O)c1c(Cl)nn(C)c1S(=O)(=O)NC(=O)Nc1nc(OC)cc(OC)n1 | – | 1.13 µM (active)
34 | CCSC(=O)N(CC(C)C)CC(C)C | inactive | –
35 | c1ccc(Nc2ccccc2)cc1 | – | 4.82 µM (active)
36 | CCN(CC)C(=O)c1cccc(C)c1 | inactive | –
37 | CCCOC(=O)NCCCN(C)C | inactive | –
38 | COC(=O)c1ccccc1C(=O)O | inactive | –
39 | c1ccc2[nH]c(-c3cscn3)nc2c1 | – | 1.36 µM (active)
